# Rows were chosen to be rich in hits. Some 19% of all compounds tested hit in one or more screens of this group.
# IL-1B inflam inh: inflammasome signaling inhibition, IL-1 beta readout; AID 743279; THP-1 LPS/ATP IL-1B secretion, AlphaLISA, 16 h; stronger effect = lower value; 360,000 tested, 4.7% active; activity change, % at 57.5 µM; in the data active means activity change below about -50%; inconclusive means mostly about -30% to -49%
#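 THP-1 cells pretreated 1 hr with compounds (up to 57.5 uM final), then stimulated with LPS (250 ng/mL final) plus ATP (1.25 mM final); secreted IL-1B measured by AlphaLISA after 16 hr, decreased signal indicating inhibition.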
# HT1080 IDH1KD tx: toxicity to HT-1080 IDH1 knockdown cells (counter line); HT-1080 IDH1 knockdown viability, ATP luminescence, 48 h; AID 686971; 360,000 tested, 2% active; Potency, µM (titrated, usually from 46.1 µM), for inactives: at the highest dose activity, negative = toxicity, most hits filed as cytotoxic;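 further: potency means the concentration at half of the fitted maximal effect; 0% = DMSO wells and -100% = cell-free medium wells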
#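 CellTiter-Glo luminescence after 48 h compound exposure at 37 degrees C of IDH1-knockdown HT-1080 cells in 5% FBS RPMI. %Activity scaled between DMSO wells and cell-free media wells, with curves fitted and assigned curve classes.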
# HT1080NT lethal: kills 2HG-producing HT-1080-NT fibrosarcoma cells; HT-1080-NT fibrosarcoma viability, CellTiter-Glo ATP luminescence, 48 h; Potency, µM (highest dose often 46.1 µM), inactives show top-dose activity, negative = less viability, most hits filed as cytotoxic; 360,000 tested, 1.6% active; AID 686970;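 further: NT is the 2HG producing partner of a matched IDH1 knockdown line; potency means the concentration at half of the fitted maximal effect; 0% = DMSO-treated cells and -100% = media-only wells without cells; nearly all actives have a fitted effect of over 55% in size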
#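 A 48-hour cytotoxicity screen used HT-1080-NT cells plated 2 hours before compound delivery. ATP-based CellTiter-Glo luminescence measured viability, normalized to DMSO and no-cell controls.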
# DT40 TDP1 no CPT: qHTS for Inhibitors of human tyrosyl-DNA phosphodiesterase 1 (TDP1): qHTS in cells in absence of CPT | DT40 Tdp1-/- hTDP1 cells, no CPT, ATP luminescence, 48 h | Potency, µM (doses to about 46.2 µM), for inactives: at the top dose activity change, negative = growth inhibition, usual class: inhibitors | 420,000 tested, 15% active; further: potency means the concentration at half of the fitted maximal effect; nearly all actives have a fitted effect of over 55% in size
#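 Growth of hTDP1-complemented DT40 Tdp1-knockout cells is measured by ATP luminescence after at least 48 hr compound exposure at 37 °C, with DMSO substituting for the 20 nM CPT used in the parallel screen.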
# TDP1 cell CPT: growth inhibition of DT40 Tdp1-/-;hTDP1 cells with camptothecin (screen for TDP1 inhibitors); chicken DT40 Tdp1-/-;hTDP1 cells + 20 nM CPT, ATP luminescence, 48 h; Potency, µM (titrated, usually from 46.2 µM), for inactives: at the highest dose activity change, negative = growth inhibition, actives largely listed as inhibitors; 420,000 tested, 12% active; further: potency means the concentration at half of the fitted maximal effect; nearly all actives have a fitted effect of over 55% in size
#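 Cell growth measured by CellTiter-Glo luminescence after a minimum 48 h, 37 C compound exposure with 20 nM CPT in Tdp1-knockout DT40 cells stably expressing hTDP1, seeded 400/well; qHTS titration format.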
# Starred values were filed as active, the others as inactive; ? = inconclusive; nt = not tested or not shown; [ ] = remark or other dose. Unless noted, the call rests on the fitted dose curve; in most records, active means well fitted curve in the direction sought with a large enough effect; inconclusive means small, poorly fitted or top-dose-only effect, or another doubt; inactive means no such curve, though single readings can be large; an effect the other way counts as inactive or inconclusive. Unless noted, on the % scale 0 is the no-effect control and ±100 the full control effect.
SMILES,IL-1B inflam inh,HT1080 IDH1KD tx,HT1080NT lethal,DT40 TDP1 no CPT,TDP1 cell CPT
COc1cc(C(=O)Nc2ccccc2C2COC(=O)C2=N)cc(OC)c1OC (configuration not stated),0.0,-4.4%,-5.5%,-24.0%,-5.5%
O=C(C1=C[C@H](C2CCCCC2)C[C@H](OCc2ccc(CO)cc2)O1)N1CCN(Cc2ccc3c(c2)OCO3)CC1,-70.2*,?,?,?,?
NNC(=O)c1cc2c(N3CCC(Cc4ccccc4)CC3)ncnc2s1,32.5,?,?,23.1µM*,16.4µM*
O=C(CN1C(=O)C(=O)N(C2CCCC2)C1=O)NCCc1ccc(Cl)cc1Cl,-10.4,-2.0%,0.3%,30.8%,0.4%
Cc1ccc(-c2nc(CC(=O)Nc3cccc(S(=O)(=O)NC4=NCCC4)c3)cs2)cc1,-13.8,1.4%,0.3%,-7.5%,6.2%
CC(Oc1ccc(F)cc1)C(=O)Nc1ccccc1C(=O)N1CCCCC1 (configuration not stated),10.6,-7.9%,1.1%[9.24 µM],?,14.6µM*
CCOC(=O)C(CC)(CC)C(=O)/C=C/c1cccc(Br)c1,-97.9*,?,?,18.4µM*,11.6µM*
CCOc1ccc(S(=O)(=O)NCc2ccccc2)cc1C(N)=O,-8.4,-15.6%,2.1%,?,?
Cc1ccc(C(=O)NCCc2ccncc2)cc1,8.9,14.9%,13.4%,-8.1%,8.4%
COc1cccc(NC(=O)CN(C)C(=O)/C=C/c2ccc3ccccc3n2)c1,-77.2*,-11.1%,-7.0%,-12.1%,5.7%
COc1ccccc1CCC(=O)Nc1nc2ccccc2[nH]1,-1.0,?,-8.1%,4.11µM*,5.8µM*
CCN(CC(=O)Nc1ccc(OC)cc1)CC(=O)Nc1ccc(Cl)cc1F,10.6,-1.7%,0.0%,-7.2%,-9.1%
COc1cccc(C(=O)NCC(=O)OCC(=O)NC2CCCCC2)c1,2.8,0.4%,0.0%,-2.4%,5.2%
Cn1c(=O)n(Cc2ccc(F)cc2)c(=O)c2c1nc1n2CCCN1Cc1ccccc1,?,-2.8%[9.24 µM],2.3%,23.1µM*,?
COc1ccccc1-c1c(C)nn2c(N3CCCCCC3)cc(C)nc12,-77.2*,?,?,18.4µM*,16.4µM*
CCOC(=O)c1c(C)[nH]c(C)c1S(=O)(=O)N(C)CC(=O)N1CCN(c2ccccc2OC)CC1,nt,nt,nt,?,18.4µM*
O=C1COc2ccc(C(=O)/C=C/c3ccccc3)cc2N1,-2.2,-2.9%,-4.4%,5.17µM*,5.17µM*
O=CNc1cc(-c2ccc(C(=O)NC3CC3)cc2)cn2c(-c3ccc(F)cc3)cnc12,-77.9*,8.2µM*,?,23.1µM*,23.1µM*
COc1cc(Nc2ccn3nccc3n2)cc(OC)c1OC,11.5,2.6%,3.9%,-28.5%,?
Cc1ccc(OCCN2CCCC2)cc1,17.5,-3.0%,-2.1%,0.7%,-10.8%
COc1cccc(-c2cccc(-c3nc(C(=O)NCc4ccc5c(c4)OCO5)cc4c3[C@H](CCO)N(S(=O)C(C)(C)C)C4)c2)c1 (some centres not stated),-23.0,?,?,?,?
Cc1ccc2[nH]c(C(=O)N3CCOCC3)cc2c1,-2.4,0.9%,-0.3%,7.7%,6.9%
COc1ccc(Nc2ncnc3ccc(Br)cc23)cc1OC,-14.1,-10.4%,-15.9%,?,18.4µM*
Cc1ccc(NC(=O)c2cc(C)nn2-c2ccccc2)cc1,-8.1,10.2%,-8.3%,?,?
CSc1nc(C)c2c(n1)N(c1ccc(C(C)C)cc1)CC2,17.1,1.1%,5.0%,20.6µM*,?
SMILES,IL-1B inflam inh,HT1080 IDH1KD tx,HT1080NT lethal,DT40 TDP1 no CPT,TDP1 cell CPT
N/N=C/C(=N\Nc1ccc(Cl)cc1)C(=O)c1ccncc1,-50.8*,?,?,-23.3%,8.2%
OCCCN1CCN(CCOc2ccccc2-c2ccccc2)CC1,-16.9,-7.2%,-12.8%,?,1.0%
CCN(c1ccccc1)S(=O)(=O)c1cc(C(=O)Nc2cccc(Cl)c2)ccc1F,-10.0,?,?,?,?
CNS(=O)(=O)c1cc(O)c2c(S(=O)(=O)NC)cccc2c1,0.0,11.1%,9.2%,-0.7%,-19.3%
CCCCCCn1c(=O)n2n(c1=O)[C@@H]1CN(S(=O)(=O)c3ccc(C)cc3)C[C@]1(O)[C@@H](OC(=O)NCc1ccccc1F)C2,-1.0,?,?,?,?
CN(C)c1ccc(/C=N/NC(=O)C2CC2c2ccccc2)cc1 (configuration not stated),-30.0,-22.8%,7.0%,-26.1%,-26.8%
N=c1ccn(Cc2ccc(Cl)cc2Cl)cc1,?,-10.2%[9.24 µM],?,5.17µM*,3.66µM*
CSc1cccc(Nc2cc(C(=O)NCCCN(C)c3ccccc3)c3ccccc3n2)c1,nt,nt,nt,13µM*,14.6µM*
COc1cccc(-n2cc(C(=O)NCCc3cccc(C)c3)c3ccccc3c2=O)c1,nt,nt,nt,18.4µM*,?
CCCOc1ccc(C2c3c(-c4c(C)cc(C)cc4O)n[nH]c3C(=O)N2CCO)cc1 (configuration not stated),nt,nt,nt,23.1µM*,20.6µM*
Fc1ccccc1NC(=S)NCCc1ccccc1,39.1,0.5%,-1.1%,9.2µM*,7.31µM*
COc1ccc(-c2cc(NC=O)c3ncc(-c4cccc(C(=O)NCCN(C)C)c4)n3c2)c(OC)c1,-2.8,23.1µM*,18.4µM*,3.66µM*,3.26µM*
CCN(CC)c1ncnc2c1ncn2[C@H]1CN(Cc2ccc(OC)cc2)C[C@@H](CO)O1,-24.0,-0.5%,1.3%,?,?
Nc1nc2c(ncn2[C@@H]2O[C@H](CNCc3cnc(N4CCOCC4)nc3)[C@@H](O)[C@H]2O)c(=O)[nH]1,7.2,27.6%,25.7%,28.3%,1.2%
CC(=O)Nc1ccc2c(c1)ncn2C,2.4,16.3%,17.2%,1.4%,-10.1%
